Bioassay records: PubChem BioAssay, National Center for Advancing Translational Sciences (NCATS)
D3 ag: agonists of human D3 dopamine receptor; P35462; 410,000 tested, 0.58% active; max activation, %; D3R DiscoveRx beta-arrestin cells, luminescence, 90 min; in the data active means max activation above about 30%
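Agonist mode: compounds and dopamine controls were applied to plated cells for 90 min at 37 degrees C after an overnight attachment at 1500 cells/well. Luminescent read-out followed 30 - 60 minutes at room temperature with DiscoveRx detection reagent.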
B2AR arrestin: recruits beta-arrestin to the human beta2-adrenergic receptor. Potency, µM (titrated, usually from 46.1 µM), most hits filed as activators. 330,000 tested, 0.02% active. beta-arrestin recruitment to beta2AR, cell-based reporter. P07550. AID 492947; active means well fitted activation curve with a large enough effect; inconclusive means small, poorly fitted or top-dose-only effect; further: nearly all actives have a fitted effect of over 65% in size
Target sequence (P07550 whole entry, looked up): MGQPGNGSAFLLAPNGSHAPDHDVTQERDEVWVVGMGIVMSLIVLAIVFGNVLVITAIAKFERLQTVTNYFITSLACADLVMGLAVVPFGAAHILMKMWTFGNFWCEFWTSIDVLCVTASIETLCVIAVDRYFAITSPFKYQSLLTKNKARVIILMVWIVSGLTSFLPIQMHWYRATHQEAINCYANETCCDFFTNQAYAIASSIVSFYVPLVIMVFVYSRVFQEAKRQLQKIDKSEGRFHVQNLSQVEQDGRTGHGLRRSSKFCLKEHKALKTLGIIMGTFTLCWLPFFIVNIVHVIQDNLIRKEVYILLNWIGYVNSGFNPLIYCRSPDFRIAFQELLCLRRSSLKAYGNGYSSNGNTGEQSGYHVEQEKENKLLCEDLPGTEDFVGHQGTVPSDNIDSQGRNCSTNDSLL
DRD3 antagonist: antagonists of human D3 dopamine receptor; AID 652054; 360,000 tested, 2.5% active; max response, negative = inhibition, %; D3R cells, DiscoveRx beta-arrestin luminescence, antagonist mode; hits give low values; P35462; in the data active means max response below about -50%; inconclusive means no clear call, values can overlap the other calls
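Cells plated overnight at 1500 cells/well, then exposed to library compounds with dopamine controls for 90 minutes at 37 degrees C. DiscoveRx reagent added for 30–60 minutes at room temperature; luminescence read, quantitative HTS format.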
TSHR antagonist: blocks TSH signaling through the human TSH receptor | P16473 | TSHR-expressing cells, TSH-stimulated cAMP HTRF, 2 h; hits give low values | activity change, negative = inhibition, % at 11.5 µM | 330,000 tested, 0.2% active | AID 504810;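 active means activity change below a set negative limit, meaning inhibition stronger than a set level, cut at about -70% in these data; inconclusive means activity change between two set negative limits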
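Read-out is FRET at 665 nm (cryptate excitation 337 nm) from a cryptate-tagged anti-cAMP antibody, competed by cell cAMP against cAMP-d2. Compounds are tested on freshly harvested TSHR cells challenged with 4nM TSH (EC80) for 2 hours at 37 deg C.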
Large screens that a line does not name were inactive. Shown are actives, neighbours in structure and some others; about 2.9% of the full set was active somewhere.

COCCCNC(=O)CC[C@H]1O[C@@H](n2cnc3c(NC(=O)c4ccccc4)ncnc32)[C@H](O)[C@@H]1O	none (no result: B2AR arrestin, TSHR antagonist)
CCC(C(=O)Nc1nnc2n1CCS2)c1ccccc1 (stereo not given)	none (no result: B2AR arrestin, DRD3 antagonist, TSHR antagonist)
Cc1ccc(C2CC(=O)C(C=NCCN3CCN(C(=S)Nc4ccc(F)cc4)CC3)=C(O)C2)cc1 (stereo not given)	none
Cc1ccc(C(=O)O)cc1S(=O)(=O)N1CCOCC1	DRD3 antagonist -71.9
Cc1cc(C(=O)N2CCN(C(c3ccccc3)c3ccccc3)CC2)no1	none
O=C(c1ccccc1)C(CN1CCCCC1)c1ccccc1 (stereo not given)	DRD3 antagonist -76.9 (no result: B2AR arrestin, TSHR antagonist)
Cc1c(C(c2cccc([N+](=O)[O-])c2O)c2c(C)n(C)n(-c3ccccc3)c2=O)c(=O)n(-c2ccccc2)n1C	none
COc1cc2ccccc2cc1C(=O)N1CCN(c2nc3c(C)cc(C)cc3s2)CC1	none (no result: B2AR arrestin, DRD3 antagonist, TSHR antagonist)
CN(C)S(=O)(=O)c1ccc(S(=O)(=O)Nc2ccc3c(c2)oc2ccccc23)cc1	none
CC1CC(C)CN(S(=O)(=O)c2ccc(C(=O)Nc3nnc(-c4cccs4)o3)cc2)C1 (stereo not given)	none
COc1ccc2[nH]c3c(c2c1)CCN1C(=O)C(CC(=O)NCCCn2ccnc2)C[C@H](C(=O)N(C(C)C)C(C)C)[C@@]31C (stereo not given in full)	D3 ag 51
COC(=O)C1=CN(c2cccc(C)c2)C=C(C(=O)OC)C1c1cc(OC)c(O)c([N+](=O)[O-])c1	DRD3 antagonist -84
Cc1ccc(N2CC(c3nnc(Cc4ccc(Cl)cc4)o3)CC2=O)cc1 (stereo not given)	none (no result: B2AR arrestin, DRD3 antagonist, TSHR antagonist)
COc1cc([N+](=O)[O-])cc(/C=N/N(CCC#N)C(C)=O)c1O	DRD3 antagonist -59
CC(C)c1ccc(S(=O)(=O)c2nnn3c2nc(N2CCN(C)CC2)c2sccc23)cc1	none (no result: B2AR arrestin, DRD3 antagonist, TSHR antagonist)
O=C(NC(c1ccc(-c2ccccc2)cc1)c1cnccn1)C1CCN(CCCOc2ccccc2)CC1 (stereo not given)	DRD3 antagonist -72.9 (no result: B2AR arrestin, TSHR antagonist)
CCN(c1ccc(C)cc1C)S(=O)(=O)c1nnc(NC(=O)CC(C)C)s1	none (no result: B2AR arrestin, DRD3 antagonist, TSHR antagonist)
CCc1ccccc1NC(=O)CSc1ncc(S(=O)(=O)c2ccccc2)c(N)n1	none (no result: B2AR arrestin, DRD3 antagonist, TSHR antagonist)
COc1cccc(NC(=O)c2oc3ccccc3c2NC(C)=O)c1	DRD3 antagonist -55
Cc1ccc(CN2C3=NCCCN3c3ccccc32)cc1	none
Oc1cc2c(cc1CN1CCN(c3ncccn3)CC1)OCO2	D3 ag 42
Cc1ccc(S(=O)(=O)NC(=O)COc2cc(C)ccc2C(C)C)cc1	DRD3 antagonist -55
COCCN1C(=O)c2ccccc2C(C(=O)NCCN(C)C)C1c1ccc(F)cc1 (stereo not given)	DRD3 antagonist -63.2
O=C(c1cc(Br)c(Br)s1)N1CCN(C/C=C/c2ccccc2)CC1	DRD3 antagonist -78
CC(C)c1ccccc1OCCCN1CCCC1	DRD3 antagonist -86.6
COc1ccc(NC(=O)Cc2ccccc2)cn1	none
O=C(NCc1ccc(C(F)(F)F)cc1)c1ccc(-c2ccc(F)c(F)c2)c2ccoc12	DRD3 antagonist inconclusive (no result: B2AR arrestin, TSHR antagonist)
Cc1ccc(-c2nc3sc(CCNC(=O)c4ccco4)c(C)n3n2)cc1	D3 ag 40 (no result: B2AR arrestin, DRD3 antagonist, TSHR antagonist)
CCNc1nc(N)c(C(=O)c2ccc(Cl)s2)s1	DRD3 antagonist -51
Cn1c(C(=O)NCCCN2CCc3ccccc3C2)cc2c(=O)n(C)c3ccccc3c21	DRD3 antagonist -70
C[C@@H](NCCCc1cccc(C(F)(F)F)c1)c1cccc2ccccc12	none (no result: B2AR arrestin, DRD3 antagonist, TSHR antagonist)
CCOc1ccc(CC(=O)NCC(=O)NCc2cc(=O)n(C)c(=O)n2C)cc1	none
CCN(CC)c1ccc(NC(=O)c2ccc(Br)o2)c(C)c1	DRD3 antagonist -73.2
CCc1cc2cc(C)cc(C)c2nc1SCC(=O)N1CCN(C(=O)c2ccco2)CC1	none
O=C(c1ccc2c(c1)OCO2)c1cn(Cc2ccc(F)cc2)c2ccccc2c1=O	none (no result: B2AR arrestin, DRD3 antagonist, TSHR antagonist)
COCCNC(=O)C1c2ccccc2C(=O)N(CCOC)C1c1ccc(F)cc1 (stereo not given)	none
Cc1cc2ccccc2c(=O)n1CC(=O)NCC(=O)N1CCN(c2ccccc2)CC1	DRD3 antagonist -52
